The source of these data is PubChem BioAssay (NCATS).

Records with an inconclusive call do not appear. Unmarked numbers belong to inactive results. Activity calls are given as the source filed them. The call rests on the fitted dose curve; in most records, active means well fitted inhibition curve with a large enough effect; inconclusive means small, poorly fitted or top-dose-only effect; inactive means flat fitted curve, though single readings scatter.
Potency means the concentration at half of the fitted maximal effect.

The subject of one experiment is CP238. Kind of experiment: qHTS profiling for inhibitors of Plasmodium falciparum proliferation (AID 504749). Further: nearly all actives have a fitted effect of over 60% in size.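 On activity, negative = inhibition: 0% = DMSO vehicle and full inhibition = artemisinin control.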 Particulars: P. falciparum in erythrocytes, SYBR Green DNA, 72 h; series mostly up to 28.7 µM; activity, negative = inhibition: at the top concentration. Summed up: (§1)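 P. falciparum-infected erythrocytes (0.3% parasitemia, 2.5% hematocrit) incubated with compound 72 h at 37 C, 5% CO2. Parasite DNA detected by SYBR Green after lysis, overnight at room temperature; normalised to 0.29 uM artemisinin and DMSO.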
In general terms: In qHTS, concentration-response curves come from the screen itself.
As to `O=C(OCc1ccccc1)c1ccccc1`, the “activity, negative = inhibition” value was -2.42%.

For `Nc1ccc(C(=O)O)c(O)c1`, the “activity, negative = inhibition” value was 2.41%.

As for `O=C(/C=C/c1ccccc1)NCCO`, the “activity, negative = inhibition” value was 11%.

On to `O=C1CN(/N=C/c2ccc(-c3ccc([N+](=O)[O-])cc3)o2)C(=O)N1`, for which the “activity, negative = inhibition” value was -12%.

Regarding `CCCCCCCCCCCCCCCCCC(=O)O`, the “activity, negative = inhibition” value was 2.46%.

Regarding `O=C(O)c1cc(O)c(O)c(O)c1`, the “activity, negative = inhibition” value is -21.8%.

For the compound `CCOC(=O)c1ccccc1O`, the “activity, negative = inhibition” value is 5.62%.

As to `COc1cc(/C=C/C(=O)N2CCN(CC(=O)N3CCCC3)CC2)cc(OC)c1OC`, the “activity, negative = inhibition” value was 1.23%.

For the compound `Nc1cc(-c2ccncc2)c[nH]c1=O`, the “activity, negative = inhibition” value was 4.07%.

Regarding `O=C(O)c1ccccc1Nc1cccc(C(F)(F)F)c1`, the “activity, negative = inhibition” value was -18.7%.

In the case of `c1ccc2sc(SN3CCOCC3)nc2c1`, the “activity, negative = inhibition” value is -15%.

With `Cc1nc2ccccc2n1Cc1ccc(Cl)cc1`, the “activity, negative = inhibition” value is -29.4%.

For the compound `Clc1ccccc1-c1nc(-c2ccncc2)no1`, the “activity, negative = inhibition” value is 2.04%.

As for `CCOc1ccc2nc(S(N)(=O)=O)sc2c1`, the “activity, negative = inhibition” value was -4.53%.

`O=C(O)/C=C/C(O)c1ccc(Cl)cc1` (stereo not given): the “activity, negative = inhibition” value was 10.5%.

Turning to `Oc1c(Br)cc(Br)c2cccnc12`, the “activity, negative = inhibition” value is -4.62%.

As to `Cc1ccc(C(=O)c2ccc(CC(=O)O)n2C)cc1`, the “activity, negative = inhibition” value was 6.93% [at 12.8 µM].

Take `Cc1cc(O)c2ccccc2c1O`: the “activity, negative = inhibition” value is -3.74%.

For the compound `COc1ccc(-c2cc(=S)ss2)cc1`, the “activity, negative = inhibition” value is -1.67%.

In the case of `CN1[C@@H]2CC[C@H]1CC(OC(=O)C(CO)c1ccccc1)C2` (stereo not given in full), the “activity, negative = inhibition” value is 0.642%.

Turning to `CCCSc1ccc2nc(NC(=O)OC)[nH]c2c1`, the “activity, negative = inhibition” value was -2.07% [at 12.8 µM].

Regarding `O=C(O)[C@H](CC(=O)N1C[C@H]2CCCC[C@H]2C1)Cc1ccccc1`, the “activity, negative = inhibition” value was 6.82%.

Turning to `C=C(Nc1ccc(OCC)cc1)Nc1ccc(OCC)cc1`, the Potency result is “inactive”.

Another experiment deals with CP247. The description is as above. Particulars: P. falciparum in erythrocytes, SYBR Green DNA, 72 h; series mostly up to 28.7 µM; activity, negative = inhibition: at the top concentration. The gist of the method:
as §1
Regarding `CN(C)c1ccc(C(=C2C=CC(=[N+](C)C)C=C2)c2ccccc2)cc1`, the Potency was 6.31 µM (active).

In the case of `O=C(OCc1ccccc1)c1ccccc1`, the “activity, negative = inhibition” value is 10.2%.

In the case of `Nc1ccc(C(=O)O)c(O)c1`, the “activity, negative = inhibition” value is 6.88%.

As to `O=C(/C=C/c1ccccc1)NCCO`, the “activity, negative = inhibition” value was 6.7%.

For the compound `O=C1CN(/N=C/c2ccc(-c3ccc([N+](=O)[O-])cc3)o2)C(=O)N1`, the Potency is 4.47 µM (active).

As to `CCCCCCCCCCCCCCCCCC(=O)O`, the “activity, negative = inhibition” value is 6.97%.

As to `CN1[C@@H](CC(=O)c2ccccc2)CCC[C@H]1C[C@H](O)c1ccccc1`, the “activity, negative = inhibition” value is -24.6%.

In the case of `CCOC(=O)c1ccccc1O`, the “activity, negative = inhibition” value is 12.4%.

As for `COc1cc(/C=C/C(=O)N2CCN(CC(=O)N3CCCC3)CC2)cc(OC)c1OC`, the “activity, negative = inhibition” value is 7.8%.

As to `Nc1cc(-c2ccncc2)c[nH]c1=O`, the “activity, negative = inhibition” value is 2.47%.

Consider `O=C(O)c1ccccc1Nc1cccc(C(F)(F)F)c1`, for which the “activity, negative = inhibition” value is -26.9%.

Regarding `COc1cc(/C=C/C(=O)CC(=O)/C=C/c2ccc(O)c(OC)c2)ccc1O`, the Potency is 8.91 µM (active).

With `c1ccc2sc(SN3CCOCC3)nc2c1`, the “activity, negative = inhibition” value was -7.33%.

On to `Clc1ccccc1-c1nc(-c2ccncc2)no1`, for which the “activity, negative = inhibition” value was -7.68%.

`CCOc1ccc2nc(S(N)(=O)=O)sc2c1`: the “activity, negative = inhibition” value is 12.1%.

For the compound `O=C(O)/C=C/C(O)c1ccc(Cl)cc1` (stereo not given), the “activity, negative = inhibition” value is 33.2%.

For `Oc1c(Br)cc(Br)c2cccnc12`, the “activity, negative = inhibition” value was -4.75%.

`Cc1ccc(C(=O)c2ccc(CC(=O)O)n2C)cc1`: the “activity, negative = inhibition” value is 4.42% [at 12.8 µM].

As for `Cc1cc(O)c2ccccc2c1O`, the “activity, negative = inhibition” value was -29.8%.

On to `COc1ccc(-c2cc(=S)ss2)cc1`, for which the “activity, negative = inhibition” value is -4.58%.

For `CN1[C@@H]2CC[C@H]1CC(OC(=O)C(CO)c1ccccc1)C2` (stereo not given in full), the “activity, negative = inhibition” value was 6.04%.

As for `O=C(O)[C@H](CC(=O)N1C[C@H]2CCCC[C@H]2C1)Cc1ccccc1`, the “activity, negative = inhibition” value is -1.31%.

As for `C=C(Nc1ccc(OCC)cc1)Nc1ccc(OCC)cc1`, the Potency entry was “inactive”.

On to `CC(=O)[C@]1(O)Cc2c(O)c3c(c(O)c2[C@@H](O[C@H]2C[C@H](N)[C@H](O)[C@H](C)O2)C1)C(=O)c1c(O)cccc1C3=O`, for which the Potency is 5.62 µM (active).

For the next experiment, the system named is CP250. The description is as above. Particulars: P. falciparum in erythrocytes, SYBR Green DNA, 72 h; series mostly up to 28.7 µM; activity, negative = inhibition: at the top concentration. The gist of the method: as §1
With `CN(C)c1ccc(C(=C2C=CC(=[N+](C)C)C=C2)c2ccccc2)cc1`, the Potency is 11.2 µM (active).

Consider `O=C(OCc1ccccc1)c1ccccc1`, for which the “activity, negative = inhibition” value is -0.389%.

`Nc1ccc(C(=O)O)c(O)c1`: the “activity, negative = inhibition” value was 8.37%.

For `O=C(/C=C/c1ccccc1)NCCO`, the “activity, negative = inhibition” value is 0.616%.

On to `O=C1CN(/N=C/c2ccc(-c3ccc([N+](=O)[O-])cc3)o2)C(=O)N1`, for which the “activity, negative = inhibition” value is -20.6%.

Turning to `CCCCCCCCCCCCCCCCCC(=O)O`, the “activity, negative = inhibition” value was -6.66%.

For `O=C(O)c1cc(O)c(O)c(O)c1`, the Potency was 5.62 µM (active).

Take `CN1[C@@H](CC(=O)c2ccccc2)CCC[C@H]1C[C@H](O)c1ccccc1`: the “activity, negative = inhibition” value is -28.6%.

In the case of `COc1cc(/C=C/C(=O)N2CCN(CC(=O)N3CCCC3)CC2)cc(OC)c1OC`, the “activity, negative = inhibition” value was 2.89%.

For `Nc1cc(-c2ccncc2)c[nH]c1=O`, the “activity, negative = inhibition” value was -2.46%.

Regarding `O=C(O)c1ccccc1Nc1cccc(C(F)(F)F)c1`, the “activity, negative = inhibition” value is -15.7%.

As to `NC(=O)C(c1ccccc1)(c1ccccc1)[C@@H]1CCN(CCc2ccc3c(c2)CCO3)C1`, the “activity, negative = inhibition” value was -26.8%.

Turning to `COc1cc(/C=C/C(=O)CC(=O)/C=C/c2ccc(O)c(OC)c2)ccc1O`, the Potency was 8.91 µM (active).

With `c1ccc2sc(SN3CCOCC3)nc2c1`, the “activity, negative = inhibition” value was -18.6%.

On to `Cc1nc2ccccc2n1Cc1ccc(Cl)cc1`, for which the “activity, negative = inhibition” value is -9.67%.

Turning to `Clc1ccccc1-c1nc(-c2ccncc2)no1`, the “activity, negative = inhibition” value is 0.787%.

Consider `CCOc1ccc2nc(S(N)(=O)=O)sc2c1`, for which the “activity, negative = inhibition” value was -6.83%.

Regarding `CN1[C@@H]2CC[C@H]1CC(OC(c1ccccc1)c1ccccc1)C2` (stereo not given in full), the “activity, negative = inhibition” value was -28.7%.

`O=C(O)/C=C/C(O)c1ccc(Cl)cc1` (stereo not given): the “activity, negative = inhibition” value was 0.0326%.

With `Oc1c(Br)cc(Br)c2cccnc12`, the “activity, negative = inhibition” value was -21.4%.

On to `Cc1ccc(C(=O)c2ccc(CC(=O)O)n2C)cc1`, for which the “activity, negative = inhibition” value was 6.11% [at 12.8 µM].

With `COc1ccc(-c2cc(=S)ss2)cc1`, the “activity, negative = inhibition” value is 5.54%.

As for `CN1[C@@H]2CC[C@H]1CC(OC(=O)C(CO)c1ccccc1)C2` (stereo not given in full), the “activity, negative = inhibition” value was 8.38%.

In the case of `CCCSc1ccc2nc(NC(=O)OC)[nH]c2c1`, the “activity, negative = inhibition” value was -24.6% [at 12.8 µM].

`O=C(O)[C@H](CC(=O)N1C[C@H]2CCCC[C@H]2C1)Cc1ccccc1`: the “activity, negative = inhibition” value was -7.77%.

With `C=C(Nc1ccc(OCC)cc1)Nc1ccc(OCC)cc1`, the Potency result is “inactive”.

Turning to `CC(=O)[C@]1(O)Cc2c(O)c3c(c(O)c2[C@@H](O[C@H]2C[C@H](N)[C@H](O)[C@H](C)O2)C1)C(=O)c1c(O)cccc1C3=O`, the Potency is 11.2 µM (active).

For the compound `CC(N)C(=O)OC(C)(C)Cc1ccc(Cl)cc1` (stereo not given), the “activity, negative = inhibition” value is -28.2%.
